The inhibition is the relative decrease from the control value, in per cent. Broadly, the remaining activity is the signal under treatment as a percentage of the control signal. As a reminder, the AC50 is the concentration at which the activity in the assay is half-maximal.

Assay [1] in a line: GFP-Q80 aggregate reduction, neuronal-like cells, cell-based, NGF-treated PC12, GFPQ80 (AID 1614).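 Note: lower means fewer inclusions and 0 means no inclusions at all.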 As to conditions: PC12 NGF-treated GFP-polyQ80 inclusion reduction.
A short description of assay [2]: compounds altering circadian rhythm period length – cell-based, LOPAC library, luminescence reporter (AID 2774).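 Note: values are relative to mean of DMSO wells on each plate.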 The note with it: circadian reporter cells, at 7 µM, actives lie on both sides.
The test system of assay [3] is Hepatitis C virus NS3 helicase. The assay can be described thus: blockers of NS3h binding to ssDNA – biochemical, fluorescence polarization, LOPAC1280 library, primary screen (AID 687035; in the data active = inhibition above about 37%). As to conditions: Purified HCV NS3 helicase, Cy5-dT15 ssDNA binding fluorescence polarization; stronger effect = higher value; concentration not given here. (Polarisation of emitted light reports the rotation of a fluorescent probe.)

A short description of assay [4]: compounds altering Cy5-DNA-NS3h complex signal – biochemical, LOPAC1280, artefact control for HCV NS3 helicase inhibitor project (AID 687037). As to conditions: Cy5-DNA-NS3h complex fluorescence interference counterscreen. For orientation: A counterscreen serves to expose hits that act by an unwanted route or on another target.
The nature of assay [5]: signal quenchers or enhancers, Cy5 substrate/SSB – biochemical, NIH Clinical Collection, E. coli SSB, artefact control for HCV NS3 helicase inhibitor project (AID 743268). The note with it: Cy5-oligo bound E. coli SSB, fluorescence interference.
Assay [6] deals with Hepatitis C virus NS3 helicase. The assay can be described thus: blockers of NS3h binding to DNA – biochemical, fluorescence polarization, NIH Clinical Collection, primary screen (AID 743270). As to conditions: NS3 helicase binding to Cy5-dT15 DNA, stronger effect = higher value, concentration not given here.
Assay [7] deals with Single-stranded DNA-binding protein (Escherichia coli (strain K12)) (UniProt P0AGE0). In words: SSB-ssDNA binding inhibitors – biochemical, fluorescence polarization, NIH Clinical Collection, counter-screen for HCV NS3 helicase inhibitor project (AID 743271; in the data active = inhibition above about 28%). As to conditions: E. coli SSB-DNA binding, stronger effect = higher value, concentration not given here.
A short description of assay [8]: compounds distorting NS3 helicase fluorescence signal – biochemical, NIH Clinical Collection, artefact control for HCV NS3 helicase inhibitor project (AID 743272).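 Note: HCV NS3 helicase with a Cy5 labelled single stranded DNA probe.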 As to conditions: fluorescence interference counterscreen, HCV NS3 helicase assay; stronger effect = lower value.
Assay [9] deals with Aerobactin synthetase IucA (Klebsiella pneumoniae). In words: inhibition of K. pneumoniae IucA enzyme – biochemical, Tocris library, absorbance (AID 1345561).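 Note: 100% = enzyme without compound and 0% = no enzyme.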 As to conditions: purified IucA enzyme assay, absorbance (OD) read-out; stronger effect = lower value;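 tested at 8 µM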.
A short description of assay [10]: viability loss in pontine glioma line – cell-based, SU-DIPG-XVII, MIPE5.0, CellTiter-Glo, qHTS, dose response (AID 1347060; cut-off not given, nearly all actives have AC50 up to about 26 µM;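 for AC50: cells exposed to compound for 48 hours before viability readout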). As to conditions: CellTiter-Glo ATP luminescence. A general note: ATP-based viability assays read luminescence as a measure of living cells.
Assay [11] can be described thus: viability loss in pontine glioma line – cell-based, SU-DIPG-XIII, MIPE5.0, CellTiter-Glo, qHTS, dose response (AID 1347064; cut-off not given, nearly all actives have AC50 up to about 23 µM;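 for AC50: cells exposed to compound for 48 hours before the viability read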). As to conditions: CellTiter-Glo ATP luminescence.
Assay [12] is described as follows: viability loss in pontine glioma line – cell-based, SU-DIPG-XXV, MIPE5.0, CellTiter-Glo, qHTS, dose response (AID 1347065; cut-off not given, nearly all actives have AC50 up to about 26 µM;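 note: cells exposed to compound for 48 hours before ATP readout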). As to conditions: CellTiter-Glo ATP luminescence.
Assay [13] is described as follows: JHH-DIPG-1 glioma cell viability, MIPE5.0 library, CellTiter-Glo luminescence, qHTS (AID 1347067; cut-off not given, nearly all actives have AC50 up to about 26 µM;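 note: cells exposed to compound for 48 hours before readout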). The note with it: JHH-DIPG-1 glioma viability, CellTiter-Glo ATP luminescence.
Assay [14] is described as follows: growth inhibition of DIPG cells – cell-based, MIPE5.0 library, qHTS (AID 1347068; cut-off not given, nearly all actives have IC50 up to about 30 µM). As to conditions: SU-DIPG-XXV viability.
The nature of assay [15]: blockers of cellular phospholipid synthesis – cell-based, LOPAC library, screen 4, primary screen (AID 1347384). As to conditions: animal cells, phospholipid biosynthesis inhibition screen; at 10 µM.
Assay [16] in a line: galactose survival enhancers in mitochondrial complex I cybrids – cell-based, galactose medium, ATP luminescence, primary screen (AID 1645843;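 active = z-score of at least 1.8 in each of two replicates, scored against plate mean and spread of sample wells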;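 note: positive z means more ATP and so rescue of galactose-driven cybrid death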). As to conditions: complex I mutant cybrid cells, 72 h, stronger effect = higher value.
Assay [17] in a line: viability loss in pontine glioma line – cell-based, SU-DIPG-XIII, MIPE4.0, CellTiter-Glo, qHTS, dose response (AID 1347061; cut-off not given, nearly all actives have AC50 up to about 37 µM;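 note: cells exposed to compound for 48 hours before readout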). The note with it: CellTiter-Glo ATP luminescence.
Assay [18] in a line: growth inhibition, MDA-MB-436, cell-based, BGB or cisplatin combos, synergistic combos for chromothripsis tumors (AID 1671458).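 Note: cells exposed for 96 hours; 0% = vehicle DMSO and 100% = killing by high DMSO.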 As to conditions: MDA-MB-436 breast carcinoma growth inhibition, drug combinations, stronger effect = higher value.
The nature of assay [19]: BT084 cell growth, single and combined drugs, ICGC_MB145, cisplatin and BGB IC40 combos (AID 1671461; in the data active = inhibition above about 80%;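 note: cells exposed to drugs for 96 hours; 0% = vehicle DMSO and 100% = high DMSO full killing control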). As to conditions: BT084 medulloblastoma cells, drug combinations, stronger effect = higher value.
Assay [20] is described as follows: RCMB18 cell growth, single agent and combined, cisplatin and BGB IC40 combos (AID 1671462; in the data active = inhibition above about 80%;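 note: cells exposed to compound for four days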). As to conditions: RCMB18 medulloblastoma cells, stronger effect = higher value.

“And” between values parts separate entries of the source, which are not always exact repeats. Identical values can stand only once. Inconclusive results are not listed. The source made the active and inactive calls. Unless noted, the rule behind the calls is not given here.

`CCC1(c2ccccc2)C(=O)NCNC1=O` had an inclusion score in [1] of 2. Also, in assay [2], the period change is -0.19 h (inactive). In addition, the figures for the inhibition in assay [3], in assay [6] and in [7] were 1% (inactive), -2.27% (inactive) and -0.48% (inactive), respectively. Also, the fluorescence ratio (interference) in assay [4] was 1 (inactive). Further, the fluorescence ratio in assay [5] is 1.04 (inactive); in assay [8] it was 0.97 (inactive). Moreover, the remaining activity in [9] is 91.8% (inactive). Further, the outcome in assay [10], in assay [11], in [12], in assay [13], in assay [14] and in assay [15] was inactive. Also, in [16], the z-score is 1.15 (inactive) and 0.365 (inactive) and 1.9 (inactive).

On to `CCCCCN=C(N)N/N=C/c1c[nH]c2ccc(OC)cc12`, for which the results for the fluorescence ratio in assay [5] and in assay [8] were 0.7 (active) and 0.88 (inactive), respectively. Besides, the inhibition is 8.32% (inactive) in assay [6] and 7.6% (inactive) in [7]. The concentration at half-maximal activity (AC50) in assay [10] was 13.2 µM (active); in assay [11] it was 13.2 µM (active); in assay [12], 14.8 µM (active). In addition, the molecule was classed as inactive in assay [17] and in [14].

`c1ccc([C@H]2CN3CCSC3=N2)cc1` came in with an inclusion score in [1] of 1.5. In addition, the period change in assay [2] is -0.17 h (inactive). Moreover, the inhibition in assay [3] was -1% (inactive). Further, the fluorescence ratio (interference) in assay [4] is 1 (inactive). The outcome in [10], in assay [17], in [11], in assay [12], in assay [13] and in assay [14] was inactive. In addition, the call in assay [15] was inactive. Further, the z-score in [16] is 0.83 (inactive) and -0.1 (inactive).

As for `CCN(CCO)CCCC(C)Nc1ccnc2cc(Cl)ccc12` (stereo unspecified), in assay [1], the inclusion score is 1.5. The molecule was classed as inactive in [10], in assay [17], in [11], in assay [13] and in [14].

On to `CC(C)NCC(O)c1ccc(O)c(O)c1` (stereo unspecified), for which the inclusion score in [1] came out at 2. For the same molecule, the period change in assay [2] is -0.07 hour (inactive) and 0.21 hour (inactive). In addition, the inhibition in [3] is -3% (inactive); in assay [6], -5% (inactive); in assay [7] it was -0.48% (inactive). For the same molecule, in assay [4], the fluorescence ratio (interference) is 1 (inactive). In addition, the fluorescence ratio in assay [5] was 1.01 (inactive); in assay [8] it was 0.95 (inactive). Besides, in assay [9], the remaining activity was 108% (inactive). The outcome in assay [10], in assay [11], in assay [12], in assay [13], in [14] and in assay [15] was inactive.

`Nc1nc2c(ncn2COCCO)c(=O)[nH]1` gave an inclusion score in assay [1] of 2. Moreover, the period change in [2] is -0.035 h (inactive). Also, the inhibition was -2% (inactive) in [3]; -28.5% (inactive) and -3.5% (inactive) in assay [18] (at 0.5 µM); -28% and -11% in [18] (measured here: BGB combination, at 0.5 µM); -21.3% and -10.7% in [18] (measured here: BGB combination, at 5 µM); -47.5% and -0.282% in [18] (measured here: cisplatin combination, at 0.5 µM); -36.3% and -17.4% in assay [18] (measured here: cisplatin combination, at 5 µM). Further, the inhibition in assay [19] (at 0.5 µM) was -21.3% (inactive) and -1.95% (inactive); in [19] (cisplatin combination, at 0.5 µM), -12.5% and -17.2%; in assay [19] (cisplatin combination, at 5 µM), -6.79% and -8.03%; in assay [19] (measured here: BGB IC40 combination 0.05 uM, at 0.05 µM), -1.08% and -21.3%; in [19] (single agent, at 5 µM) it was -0.642% and -9.5%; in assay [20] (at 0.5 µM), -24.6% (inactive) and -1.99% (inactive). Also, the inhibition in [20] (cisplatin combo, at 5 µM) was -16.8% and -20.6%; in assay [20] (measured here: BGB IC40 combination, at 0.05 µM) it was -28.4% and 4.2%; in assay [20] (measured here: combination with cisplatin, at 0.5 µM), -35.4% and 12.7%; in assay [20] (single agent, at 5 µM), -21.5% and -6.99%. For the same molecule, in assay [4], the fluorescence ratio (interference) was 1 (inactive). For the same molecule, in assay [9], the remaining activity was 117% (inactive). The molecule was classed as inactive in assay [10], in assay [17], in [12], in [13], in [14] and in [15].

`CCOC(=O)[C@H](CCc1ccccc1)N[C@H]1CCc2ccccc2N(CC(=O)O)C1=O`: the fluorescence ratio was 1.03 (inactive) in [5] and 1.04 (inactive) in assay [8]. The inhibition in assay [6] is -1.98% (inactive); in assay [7] it was 2.98% (inactive). The remaining activity in assay [9] is 104% (inactive). The molecule was classed as inactive in [10], in assay [11], in assay [12], in assay [13] and in assay [14]. For the same molecule, the AC50 in assay [17] is 20.9 µM (active). Besides, in [16], the z-score was 0.145 (inactive).

For the molecule `CC[C@H](C)C(=O)O[C@H]1C[C@@H](C)C=C2C=C[C@H](C)[C@H](CC[C@@H]3C[C@@H](O)CC(=O)O3)[C@H]21`, the fluorescence ratio is 1.1 (inactive) in assay [5] and 0.96 (inactive) in assay [8]. The inhibition is 3.18% (inactive) in [6] and 3.34% (inactive) in [7]. Moreover, in assay [9], the remaining activity is 113% (inactive). The outcome in [17], in assay [12] and in [14] was inactive. The z-score in assay [16] was -0.3 (inactive) and -0.62 (inactive) and -0.095 (inactive).

`c1ccc(CC2=NCCN2)cc1` yielded an inclusion score in assay [1] of 2. Also, the fluorescence ratio in assay [5] is 1.05 (inactive); in assay [8], 1.01 (inactive). In addition, the figures for the inhibition in assay [6] and in [7] were -2.27% (inactive) and -0.48% (inactive), respectively. In addition, the z-score in assay [16] was 0.495 (inactive).

These data come from PubChem BioAssay.
